Laboratory results taken from PubChem BioAssay (EPA / NIEHS).
Results filed as inconclusive are left out. The source holds several records for some structures; these can differ, active in one and inactive in another. Activity calls are given as the source filed them. The calls were made as follows, unless noted: active = hit-call score of the fitted dose curve at least 0.9, where 1 is the maximum; inconclusive = response in the unintended direction; inactive = score below 0.9.

What was measured:
[1] = target: Cellular tumor antigen p53 (Homo sapiens) (UniProt P04637); assay: TOX21_p53_BLA_p3_ratio: Tox21 HCT-116 p53 Agonism Beta-lactamase Assay, Ratio, Phase 3 (AID 2283596)
Chain of Cellular tumor antigen p53 (Homo sapiens) (P04637 whole entry, looked up): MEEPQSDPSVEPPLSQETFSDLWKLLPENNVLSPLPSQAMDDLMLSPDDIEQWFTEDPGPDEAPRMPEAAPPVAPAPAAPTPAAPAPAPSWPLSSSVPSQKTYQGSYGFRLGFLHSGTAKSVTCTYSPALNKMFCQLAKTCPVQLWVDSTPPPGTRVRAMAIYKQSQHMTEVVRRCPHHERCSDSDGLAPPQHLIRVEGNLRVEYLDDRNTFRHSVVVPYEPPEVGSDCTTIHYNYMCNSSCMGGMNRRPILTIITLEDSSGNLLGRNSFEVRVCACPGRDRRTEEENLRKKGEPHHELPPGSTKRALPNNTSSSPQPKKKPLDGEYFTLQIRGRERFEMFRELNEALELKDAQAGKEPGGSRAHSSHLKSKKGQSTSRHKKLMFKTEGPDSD
How it was run: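 HCT116 p53-bla cells (4000/well) given compound in DMSO (217-fold dilution) after 5 h, incubated 16 h at 37C. CCF4-AM substrate 2 h at room temperature; 460/530 nm emission ratio, gain fitted against DMSO.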

[2] = TOX21_p53_BLA_p3_viability: Viability Assessment in the Tox21 HCT-116 p53 Agonism Beta-lactamase Assay, Phase 3 (AID 2283593);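 also: cells exposed to compound for 16 h before reading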
How it was run: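 HCT116 cells, 4000/well, dosed 5 h after plating by pin transfer (217-fold dilution from DMSO stock) and incubated 16 h at 37C, 5% CO2. Viability read as ATP luminescence with CellTiter-Glo after 30 min at room temperature.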

[3] = target: Cellular tumor antigen p53 (Homo sapiens) (UniProt P04637); assay: TOX21_p53_BLA_p4_ratio: Tox21 HCT-116 p53 Agonism Beta-lactamase Assay, Ratio, Phase 4 (AID 2283601)
How it was run: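 HCT-116 p53 beta-lactamase reporter cells (4000/well) preincubated 5 h, then compound (217-fold dilution of DMSO stock) for 16 h at 37C. CCF4-AM substrate added 2 h at room temperature; 460/530 nm emission ratio fitted upward versus DMSO.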

[4] = TOX21_p53_BLA_p4_viability: Viability Assessment in the Tox21 HCT-116 p53 Agonism Beta-lactamase Assay, Phase 4 (AID 2283597);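 also: hits lower the luminescence signal meaning cytotoxicity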
How it was run: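 HCT-116 p53-bla cells, 4000/well, dosed after 5 h attachment and incubated 16 h at 37 °C, 5% CO2. Viability from CellTiter-Glo ATP luminescence after 30 min at room temperature, taken after the beta-lactamase read; loss of signal indicates cytotoxicity.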

[5] = target: Cellular tumor antigen p53 (Homo sapiens) (UniProt P04637); assay: TOX21_p53_BLA_p5_ratio: Tox21 HCT-116 p53 Agonism Beta-lactamase Assay, Ratio, Phase 5 (AID 2283599)
How it was run: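 HCT-116 p53-bla cells (4000/well) plated 5 h, dosed with compound (217-fold DMSO dilution) for 16 h at 37 C; CCF4-AM substrate 2 h at room temperature. Activity is the 460/530 nm emission ratio (405 nm excitation), fitted in gain-of-signal direction versus DMSO.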

[6] = TOX21_p53_BLA_p5_viability: Viability Assessment in the Tox21 HCT-116 p53 Agonism Beta-lactamase Assay, Phase 5 (AID 2283600)
How it was run: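 HCT-116 p53 beta-lactamase reporter cells, 4000/well, were exposed to compound (pin transfer, 217-fold dilution) for 16 hours at 37C. Cellular ATP was read by CellTiter-Glo luminescence after 30 min at room temperature.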

[7] = CCTE_Harrill_HTTr_Apoptosis_MCF7: CCTE's 6-hour Apoptosis Assessment for the High-Throughput Transcriptomics (HTTr) Platform, in MCF-7 cells cultured in DMEM + 10% fetal bovine serum, Harrill Lab (AID 2284011; active = hit-call score of the fitted dose curve at least 0.9, where 1 is the maximum; inactive = score below 0.9)
How it was run: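 MCF-7 cells in DMEM + 10% FBS exposed 6 h to chemicals over an eight-point dilution series. Caspase-3/7 activation imaged by high-content CellEvent Green staining; fitted bidirectionally versus DMSO.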

[8] = CCTE_Harrill_HTTr_CellCount_MCF7: CCTE's Cell Proliferation Assessment for the High-Throughput Transcriptomics (HTTr) Platform, Harrill Lab (AID 2284012);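 also: intended direction is loss of nuclei count meaning fewer cells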
How it was run: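 MCF-7 cells were exposed for 6 h to an eight-point dilution series; Hoechst-labeled nuclei were counted by high content imaging. Curves were fitted bidirectionally against DMSO as negative control and baseline, with signal loss indicating reduced cell count.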

PGR (gene 5241) [9] = target: PGR (gene 5241) (UniProt P06401); assay: TOX21_PR_BLA_Followup_Antagonist_ratio: Tox21 HEK293 Progesterone Receptor (PR) Antagonism Beta-lactamase Follow-Up Assay, Ratio (AID 2283934)
Chain of PGR (gene 5241) (P06401 whole entry, looked up): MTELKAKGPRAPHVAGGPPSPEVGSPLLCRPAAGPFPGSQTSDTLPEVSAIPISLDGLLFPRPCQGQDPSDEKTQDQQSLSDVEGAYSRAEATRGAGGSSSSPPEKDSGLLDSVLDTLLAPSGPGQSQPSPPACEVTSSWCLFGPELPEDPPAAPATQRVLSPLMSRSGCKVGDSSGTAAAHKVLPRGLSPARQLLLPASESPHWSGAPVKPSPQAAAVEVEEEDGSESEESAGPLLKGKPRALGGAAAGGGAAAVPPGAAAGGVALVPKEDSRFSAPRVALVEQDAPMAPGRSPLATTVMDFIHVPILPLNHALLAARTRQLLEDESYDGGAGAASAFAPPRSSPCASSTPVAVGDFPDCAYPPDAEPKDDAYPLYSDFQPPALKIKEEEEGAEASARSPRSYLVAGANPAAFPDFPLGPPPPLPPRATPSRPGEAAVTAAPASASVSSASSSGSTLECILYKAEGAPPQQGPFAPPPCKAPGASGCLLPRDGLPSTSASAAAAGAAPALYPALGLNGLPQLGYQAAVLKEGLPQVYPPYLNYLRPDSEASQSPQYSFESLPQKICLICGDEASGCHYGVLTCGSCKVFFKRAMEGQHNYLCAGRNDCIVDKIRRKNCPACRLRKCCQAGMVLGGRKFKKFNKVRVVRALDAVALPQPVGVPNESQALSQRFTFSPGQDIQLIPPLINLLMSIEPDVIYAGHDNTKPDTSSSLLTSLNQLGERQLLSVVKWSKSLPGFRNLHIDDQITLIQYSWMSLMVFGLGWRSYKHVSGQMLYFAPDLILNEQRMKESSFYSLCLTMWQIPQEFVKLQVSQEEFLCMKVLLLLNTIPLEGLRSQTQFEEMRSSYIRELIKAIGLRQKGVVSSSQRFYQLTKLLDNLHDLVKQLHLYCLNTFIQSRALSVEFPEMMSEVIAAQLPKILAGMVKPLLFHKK
How it was run: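 PR-UAS-bla HEK293T cells in medium with 2% charcoal-stripped FBS were treated with compounds plus 1 nM (final) promegestone (R5020) for 16 hr at 37C. LiveBLAzer B/G FRET substrate was then added for 2 h at room temperature; signal is cleaved/uncleaved substrate ratio versus DMSO.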

[10] = TOX21_PR_BLA_Followup_Agonist_viability: Viability Assessment in the Tox21 HEK293 Progesterone Receptor (PR) Agonism Beta-lactamase Follow-Up Assay (AID 2283935);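 also: signal loss means lower viability so actives are cytotoxic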
How it was run: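 PR-UAS-bla HEK293T cells in 2% charcoal-stripped FBS medium, compound added after 6 hr plating, 16 hr at 37C/5% CO2. After bla FRET read, CellTiter-Glo added; luminescence read after 30 min at room temperature; signal loss marks cytotoxicity.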

[11] = TOX21_PR_BLA_Followup_Antagonist_viability: Viability Assessment in the Tox21 HEK293 Progesterone Receptor (PR) Antagonism Beta-lactamase Follow-Up Assay (AID 2283936);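 also: hits lower the luminescence signal meaning cytotoxicity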
How it was run: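 PR-UAS-bla HEK293T cells (3,000/well, 2% charcoal-stripped FBS) given compound plus R5020 agonist, 16 h at 37C. CellTiter-Glo added after bla read, 30 min at room temperature; luminescence loss indicates cytotoxicity.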

PGR (gene 5241) [12] = target: PGR (gene 5241) (UniProt P06401); assay: TOX21_PR_LUC_Followup_Antagonist: Tox21 HEK293 Progesterone Receptor (PR) Antagonism Luciferase Follow-Up Assay (AID 2283938);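 also: curve fitted upward as signal gain over DMSO baseline despite antagonist label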
How it was run: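 HEK293-PR-A-luc cells, 3,000/well, preincubated 5 h at 37C before compound addition in DMSO; 16 h compound exposure at 37C. ONE-Glo luciferase luminescence read after 30 min at room temperature, fitted relative to DMSO baseline.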

[13] = TOX21_PR_LUC_Followup_Antagonist_viability: Viability Assessment in the Tox21 HEK293 Progesterone Receptor (PR) Antagonism Luciferase Follow-Up Assay (AID 2283940)
How it was run: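 HEK293-PR-A-luc cells, precultured 5 days in assay medium with 10% charcoal-stripped FBS, were seeded at 3,000 cells/well, treated with compounds in DMSO for 16 h at 37C, and viability was read as cellular ATP by CellTiter-Glo luminescence.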

[14] = TOX21_PR_LUC_Followup_Agonist_viability: Viability Assessment in the Tox21 HEK293 Progesterone Receptor (PR) Agonism Luciferase Follow-Up Assay (AID 2283941);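 also: loss of signal means cytotoxicity so actives lower viability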
How it was run: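 HEK293-PR-A-luc cells, pre-cultured 5 days in 10% charcoal-stripped FBS, were seeded at 3,000 cells/well, rested 5 h at 37C, then given compound in DMSO for 16 h at 37C. Cellular ATP was read by CellTiter-Glo luminescence; signal loss indicates cytotoxicity.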

SMILES: CCOC(=O)c1cncn1C(C)c1ccccc1 (stereo not drawn)
- outcome [1]: inactive

SMILES: CC(C)c1c(CN(C)C(C)Cc2ccccc2)n(C)n(-c2ccccc2)c1=O (stereo not drawn)
- outcome [2]: inactive
- outcome [3]: inactive

SMILES: C[N+]1(CCF)[C@@H]2CC[C@H]1CC(OC(=O)C(O)(c1ccccc1)c1ccccc1)C2 (stereo partly drawn)
- outcome [4]: inactive

SMILES: CCC(C)Cl (stereo not drawn)
- outcome [1]: inactive
- outcome [4]: inactive
- outcome [5]: inactive
- outcome [6]: inactive
- outcome [3]: inactive

SMILES: O=NN(CCO)CCO
- outcome [1]: inactive
- outcome [4]: inactive
- outcome [3]: inactive

SMILES: CCCCCCCCCC(=O)O[C@H]1CC[C@H]2[C@@H]3CCC4=CC(=O)CC[C@@H]4[C@H]3CC[C@]12C
- outcome [1]: inactive
- outcome [3]: inactive

SMILES: C[N+](C)(C)CCCl
- outcome [1]: inactive
- outcome [3]: inactive

SMILES: Cc1cc(OC(=O)N(C)C)nn1C(=O)N(C)C
- outcome [4]: inactive
- outcome [5]: inactive
- outcome [6]: inactive
- outcome [3]: inactive

SMILES: CC1CCCC1
- outcome [1]: inactive
- outcome [5]: inactive
- outcome [3]: inactive

SMILES: CCN(CC)CCN1C(=O)CN=C(c2ccccc2F)c2cc(Cl)ccc21
- outcome [4]: inactive
- outcome [6]: inactive

SMILES: COc1ccc(C(=O)c2c(C)n(CCN3CCOCC3)c3ccccc23)cc1
- outcome [1]: inactive
- outcome [5]: inactive
- outcome [3]: inactive

SMILES: O=C=NC1CCCCC1
- outcome [4]: inactive
- outcome [5]: inactive
- outcome [6]: inactive
- outcome [3]: inactive

SMILES: CC(=O)[C@@]1(O)CC[C@H]2[C@@H]3CCC4=CC(=O)CC[C@]4(C)C3(F)[C@@H](O)C[C@@]21C (stereo partly drawn)
- outcome [4]: inactive
- outcome [6]: inactive

SMILES: CC(Cc1ccc2c(c1)OCO2)NO (stereo not drawn)
- outcome [2]: inactive
- outcome [5]: inactive
- outcome [3]: inactive

SMILES: CCCCCBr
- outcome [4]: inactive
- outcome [5]: inactive

SMILES: O=NN1CCCCC1
- outcome [1]: inactive
- outcome [4]: inactive
- outcome [6]: inactive
- outcome [3]: inactive

SMILES: CCC1(C)CC(=O)NC(=O)C1
- outcome [2]: inactive
- outcome [3]: inactive

SMILES: Cc1cccc(C#N)c1
- outcome [1]: inactive
- outcome [5]: inactive
- outcome [6]: inactive
- outcome [3]: inactive

SMILES: O=c1[nH]c2ccccc2n1CCCN1CCC(n2c(=O)[nH]c3cc(Cl)ccc32)CC1
- outcome [1]: inactive
- outcome [6]: inactive

SMILES: N#CCCl
- outcome [4]: inactive
- outcome [5]: inactive
- outcome [6]: inactive
- outcome [3]: inactive

SMILES: CN[C@@H](C)[C@H](O)c1ccccc1
- outcome [1]: inactive
- outcome [5]: inactive
- outcome [6]: inactive
- outcome [3]: inactive

SMILES: COP(N)(=S)Oc1ccccc1C(=O)OC(C)C (stereo not drawn)
- outcome [1]: inactive
- outcome [4]: inactive
- outcome [5]: inactive
- outcome [6]: inactive
- outcome [3]: inactive

SMILES: CCCC(C)(COC(N)=O)COC(=O)NC1CC1 (stereo not drawn)
- outcome [1]: inactive
- outcome [5]: inactive
- outcome [6]: inactive
- outcome [3]: inactive

SMILES: CC1(C)S[C@@H]2[C@H](N)C(=O)N2[C@H]1C(=O)O
- outcome [4]: inactive
- outcome [5]: inactive
- outcome [6]: inactive
- outcome [3]: inactive

SMILES: CCNCC(O)c1cccc(O)c1 (stereo not drawn)
- outcome [1]: inactive
- outcome [5]: inactive
- outcome [6]: inactive
- outcome [3]: inactive

SMILES: COc1ccc2c3c1O[C@H]1[C@H](O)CC[C@H]4[C@@H](C2)N(C)CC[C@@]341
- outcome [1]: inactive
- outcome [4]: inactive
- outcome [6]: inactive
- outcome [3]: inactive

SMILES: COc1ccc2c3c1O[C@H]1[C@@H](O)C=C[C@H]4[C@@H](C2)N(C)CC[C@@]341
- outcome [4]: inactive
- outcome [7]: inactive
- outcome [8]: inactive

SMILES: C[C@H]1CCC[C@H](O)CCCCCc2cc(O)cc(O)c2C(=O)O1
- AC50 [1]: 74.2 µM (active)
- outcome [1]: inactive
- outcome [6]: inactive
- outcome [3]: inactive
- AC50 (PGR (gene 5241) [9]): 4.51 µM (active)
- outcome [10]: inactive
- outcome [11]: inactive
- AC50 (PGR (gene 5241) [12]): 10.1 µM (active)
- outcome [13]: inactive
- outcome [14]: inactive
